# Assay outcomes deposited in PubChem by National Center for Advancing Translational Sciences (NCATS).
# This is a sample that favours compounds with a hit; in the whole collection about 6.5% have one here.
# FMDV inh – antivirals against foot and mouth disease virus | Potency, µM (top dose mostly 57.9 µM), for inactives: top-dose activity change, negative = inhibition, most hits filed as inhibitors | hit rate 1.2% among 410,000 | FMDV antiviral cell-based qHTS; calls by dose curve; tested in HEK293T cells; note: read-out not given here; potency is the fitted concentration of half-maximal effect; nearly all actives have a fitted effect of over 45% in size
# VACV Venus inh – inhibitors of vaccinia virus (Venus reporter) | Vaccinia virus Venus reporter expression, fluorescence | Potency, µM (top dose mostly 36.5 µM), without a hit: at the highest dose activity change, negative = inhibition, usual class: inhibitors | hit rate 0.46% among 330,000 | AID 720580; calls by dose curve; tested in A549 cells; note: potency is the fitted concentration of half-maximal effect; nearly all actives have a fitted effect of over 30% in size
# LASV entry inh – Lassa virus entry inhibition | Lassa virus pseudotype entry inhibition, cell reporter | Potency, µM (top dose mostly 37.9 µM), for the others: top-dose activity change, negative = inhibition, hits mostly inhibitors | hit rate 1.2% among 300,000; calls by dose curve; tested in HEK293 cells; note: potency is the fitted concentration of half-maximal effect; nearly all actives have a fitted effect of over 50% in size
# HCMV antiviral – inhibitors of human cytomegalovirus; hit rate 4.5% among 410,000; HFF cells, HCMV-luciferase reporter, 72 h; stronger effect = lower value; AID 1259415; activity change, negative = inhibition, % at 57.5 µM; in the data active = activity change below about -60%; inconclusive = no clear call, values can overlap the other calls; inactive = above about -39%
#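 Human foreskin fibroblasts infected with luciferase-reporter HCMV at MOI 1 PFU/cell, compounds at two doses. Luciferase measured 72 h post infection; normalized to buffer-only basal and Salinomycin (10uM) controls.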
# Marburg entry inh – blocks Marburg virus binding to or entry into cells; Marburg virus pseudotyped entry inhibition, cell reporter; Potency, µM (top dose mostly 37.8 µM), inactives show top-dose activity change, negative = inhibition, hits mostly inhibitors; hit rate 1.8% among 300,000; AID 540276; calls by dose curve; tested in HEK293 cells; note: potency is the fitted concentration of half-maximal effect
# Vaccinia mCherry – inhibitors of vaccinia virus infection (mCherry reporter signal); Potency, µM (top dose mostly 36.5 µM), for the others: at the highest dose activity change, negative = inhibition, most hits filed as inhibitors; Vaccinia virus mCherry reporter infection, fluorescence; hit rate 0.63% among 310,000; AID 720579; calls by dose curve; tested in A549 cells; note: potency is the fitted concentration of half-maximal effect; nearly all actives have a fitted effect of over 35% in size
# Numbers without * were called inactive; i = inactive; ? = inconclusive; · = no result given; ! = a repeat was not active; [ ] = dose if it differs, or a comment. % is set by controls: 0 for no effect and ±100 for the full control effect.
SMILES,FMDV inh,VACV Venus inh,LASV entry inh,HCMV antiviral,Marburg entry inh,Vaccinia mCherry
COCOc1ccc(-c2ncc(OCCN3CCCC3=O)nc2NC(=O)c2cc3ccccc3s2)cc1,-12.5%,-10.1%,·,-100.5*,·,34.9%
Nc1ccc(/C=C/C(=O)c2ccco2)cc1,53.1%,-5.4%,9.9%,0.8,43.2%,-1.0%
C1=Cc2ccccc2/C1=C\c1ccc2c(c1)OCO2,·,-14.4%,·,·,·,-14.8%
Cc1ccc(OCC(=O)NC(=S)Nc2ccccn2)c(Br)c1,15.8µM*,-10.3%,?,-62.5*,?,i
O=C(OCn1ncc(Br)c(Br)c1=O)c1ccc(F)cc1,14.1µM*,10µM*,12.6µM*,·,5.62µM*,11.2µM*
Cc1ccc(S(=O)(=O)N2CCC(c3nnc(-c4cccc(C)c4)o3)CC2)cc1,3.0%,-10.0%,-22.8%[46.1 µM],-92.5*,-3.9%[46.1 µM],-11.8%
O=[N+]([O-])c1ccc(NN=Cc2cccc([N+](=O)[O-])c2)cc1,-7.9%,-3.4%,-4.4%[46.1 µM],-11.5,2.1%[46.1 µM],?
O=S1(=O)c2ccc(Br)cc2OCCC2CCCCN21 (stereo not given),·,·,·,-25.2,·,·
CCCCn1c(=O)[nH]c(=O)c2c1nc(CN1C(=O)c3ccccc3S1(=O)=O)n2CCC,?,1.0%,17.7%,-6.9,-3.3%,-6.4%
COc1cc(-c2n[nH]c3ccnc(-c4cccc5ncccc45)c23)cc(OC)c1OC,·,·,·,3.6,·,·
O=C(Cn1c(=O)n(-c2ccccc2)c(=O)c2sc3ccccc3c21)N1CCCC1,-11.2%,-2.7%,5.1%[46.1 µM],-18.9,4.3%[46.1 µM],-5.9%
Cc1cc(C)nc(N/N=C/c2cc(C)n(CC(F)(F)F)c2C)n1,17.5%,·,?,-74.7*,-24.8%,·
CC1=C(C(=O)OCc2ccccc2)C(c2ccccc2Br)NC(=O)N1 (stereo not given),28.2µM*,-13.7%,?,-20.5,?,i
CNC(=O)c1ccc(-c2cc3onc(-c4ccccc4)c3c(=O)n2C)cc1,-5.5%,?,·,-2.7,·,-10.6%
COc1ccc(CN(C)CCCn2cnc3c(OCc4ccccc4)ncnc32)cc1,-20.1%,-15.5%,·,-97.3*,·,?
CCOC(=O)c1cc2c(ccn2-c2ccc(F)cc2)n1CC(=O)N1CCN(C(=O)c2ccco2)CC1,6.3%,-0.8%,9.2µM*,-20.6,3.3%,-2.1%
OC(COc1ccc(Cl)cc1Cl)CN1CCc2ccccc2C1 (stereo not given),26.6%,·,·,-25.8,·,·
Cc1oc2ncn(CC(C)C)c(=O)c2c1C(=O)Nc1cc(F)ccc1F,2.5%,4.5%,-7.2%[46.1 µM],5.8,·,-8.4%
CC(=O)N(c1ccccc1)c1ccc([N+](=O)[O-])cc1[N+](=O)[O-],-20.2%,-8.1%,25.5%,-10.9,11.5%,-17.1%
O=C(c1cccc(F)c1)N1CC(=O)N2[C@H](CO)[C@@H](c3ccc(Br)cc3)[C@@H]2C1,·,·,·,-12.5,·,·
OC(c1ccc(F)c(F)c1)c1ncc(-c2ccc(Cl)cc2)[nH]1 (stereo not given),8.0%,?,·,-64.5*,·,?
O=C(COc1ccc(Br)cc1Cl)NC(=O)NC1CCCC1,0.0%,·,·,26.3,·,·
CC(C)CC1Nc2ncnc(N3CCOCC3)c2N(Cc2ccc(Cl)cc2)C1=O (stereo not given),-21.0%,-16.3%,·,-101.3*!,·,-4.1%
C/C(=N\NC(=O)c1nnn(-c2nonc2N)c1CN(C)c1ccccc1)c1ccccc1O,21.3%,?,?,-100.1*,8.91µM*,?
COc1c(O)cc2c(=O)oc3c(OC)c(O)cc4c(=O)oc1c2c34,-8.3%,·,·,·,·,·
SMILES,FMDV inh,VACV Venus inh,LASV entry inh,HCMV antiviral,Marburg entry inh,Vaccinia mCherry
COc1cc2c(cc1OC)C(c1ccccc1)N(C(=O)c1ccccc1F)CC2 (stereo not given),-15.1%,·,·,3.1,·,·
Cn1c(C(=O)NCc2ccccc2F)cc2oc3ccccc3c21,24.8%,11.0%,·,-63.1*,?,?
CCOC(=O)Cc1nnc2c(Nc3ccc(Cl)cc3)nc3nonc3n12,?,?,?,-73.5*,?,?
Cc1ccc2c(c1)c(C)cc[n+]2Cc1ccccc1,?,-28.1%,?,-96.0*,10µM*,?
CCOC(=O)C1=CCN(S(=O)(=O)c2ccc(Cl)cc2)C1c1cccc(Cl)c1 (stereo not given),·,·,·,-31.4,·,·
CCC[C@H]1[C@@H](NS(=O)(=O)c2cccc(C)c2)CC[C@@]23CCCN2C(=O)CCC[C@@H]13,·,·,·,34.8,·,·
